Source: PubChem BioAssay (NCI)
Values joined by “and” are separate entries in the source; they are usually repeats but may differ in a detail not shown here. Equal entries are not always repeated. About 79,000 compounds went through this panel and 15% of them were active in at least one assay; those are over-represented in the sample as a whole. More than one record can exist for a structure, and the calls need not agree. Active and inactive are the calls of the source. Cut-off read from the data, not from the text of the source: active = growth inhibition above about 70%; inactive = the rest.

Legend:
[1] = NCI Yeast Anticancer Drug Screen. Data for the rad52 strain (AID 147);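 note: 0% = growth of vehicle-treated control cultures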; details: S. cerevisiae rad52 mutant growth inhibition, stronger effect = higher value
Outline: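 Yeast strain carrying a DNA damage repair alteration was exposed to test compounds. Growth inhibition was measured relative to vehicle-treated controls.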

[2] = NCI Yeast Anticancer Drug Screen. Data for the wt1 strain (AID 149);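 note: 0% = growth of vehicle-treated wt1 cultures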; details: S. cerevisiae wt1 strain (SPY 50644) growth inhibition, stronger effect = higher value
Outline: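 Using yeast strain wt1, compound-induced growth inhibition was determined against vehicle-treated cultures.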

[3] = NCI Yeast Anticancer Drug Screen. Data for the rad50EPP+ strain (AID 151);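 note: 0% = growth of vehicle-treated control cultures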; details: S. cerevisiae rad50 mutant strain, stronger effect = higher value
Outline: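 Yeast strain carrying rad50 alteration (rad50EPP+) exposed to compounds; growth inhibition measured relative to vehicle-treated controls.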

[4] = NCI Yeast Anticancer Drug Screen. Data for the rad50 strain (AID 155);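 note: 0% = growth of vehicle-only cultures of the same strain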; details: S. cerevisiae rad50 strain growth inhibition, stronger effect = higher value
Outline: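 Relative growth inhibition (compound vs vehicle) was measured in yeast with a defined repair-gene alteration.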

[5] = NCI Yeast Anticancer Drug Screen. Data for the mec2-1 strain (AID 157); details: S. cerevisiae mec2-1 strain, stronger effect = higher value
Outline: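 mec2-1 yeast strain, carrying an alteration in DNA damage repair or cell cycle control, was exposed to compounds; growth inhibition was measured relative to vehicle-treated controls.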

[6] = NCI Yeast Anticancer Drug Screen. Data for the rad14 strain (AID 159);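 note: 0% = growth of vehicle-treated control cultures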; details: S. cerevisiae rad14 strain growth inhibition, stronger effect = higher value
Outline: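 Screen for anticancer potential: a yeast strain altered in DNA damage repair is grown with compound, and reduced growth is quantified against vehicle controls.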

[7] = NCI Yeast Anticancer Drug Screen. Data for the sgs1 mgt1 strain (AID 161);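 note: 0% = growth of cultures given vehicle only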; details: S. cerevisiae sgs1 mgt1 strain, stronger effect = higher value
Outline: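 Growth of a repair-deficient yeast mutant was monitored after compound treatment and expressed as inhibition relative to vehicle-treated cultures.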

[8] = NCI Yeast Anticancer Drug Screen. Data for the CLN2oe strain (AID 163);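 note: 0% = growth of vehicle-only control cultures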; details: S. cerevisiae CLN2oe strain, stronger effect = higher value
Outline: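 Yeast cells carrying a defined cell-cycle control alteration were exposed to test compounds. Growth inhibition was scored against vehicle-treated control cultures.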

[9] = NCI Yeast Anticancer Drug Screen. Data for the cln2 rad14 strain (AID 165);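 note: 0% = growth equal to vehicle treated cultures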; details: S. cerevisiae cln2 rad14 strain, stronger effect = higher value
Outline: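 Yeast carrying cln2 and rad14 alterations (cell cycle control and DNA damage repair) were exposed to compounds. Growth inhibition was measured against vehicle-treated controls.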

[10] = NCI Yeast Anticancer Drug Screen. Data for the bub3 strain (AID 167); details: S. cerevisiae bub3 mutant strain, stronger effect = higher value
Outline: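 Screening used yeast with an engineered genetic alteration affecting cell cycle control. Compound-exposed cultures were compared with vehicle cultures, and reduced growth was taken as inhibition.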

[11] = NCI Yeast Anticancer Drug Screen. Data for the wt2 strain (AID 169);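 note: 0% = growth of vehicle-treated yeast cultures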; details: S. cerevisiae wt2 strain growth inhibition, stronger effect = higher value
Outline: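 Yeast cells were exposed to test compounds, and growth inhibition was measured relative to vehicle-treated controls.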

[12] = NCI Yeast Anticancer Drug Screen. Data for the mlh1 strain (AID 171);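 note: 0% = growth of vehicle-treated control cultures of the same strain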; details: S. cerevisiae mlh1 strain growth inhibition, stronger effect = higher value
Outline: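 Yeast carrying a defined genetic alteration in DNA damage repair or cell cycle control were exposed to test compounds. Growth inhibition was measured relative to vehicle-treated controls.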

[13] = NCI Yeast Anticancer Drug Screen. Data for the sgs1 strain (AID 173);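 note: 0% = growth of vehicle-only control cultures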; details: S. cerevisiae sgs1 mutant, stronger effect = higher value
Outline: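 Yeast mutant strains carrying defined defects in DNA damage repair or cell cycle control were exposed to test compounds. Growth inhibition was scored against vehicle-treated controls.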

[14] = NCI Yeast Anticancer Drug Screen. Data for the mlh1 rad18 strain (AID 175); details: S. cerevisiae mlh1 rad18 strain growth inhibition, stronger effect = higher value
Outline: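 Growth inhibition of the yeast strain was measured after compound exposure and expressed relative to vehicle-treated controls. The strain carries defined defects in DNA damage repair.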

[15] = NCI Yeast Anticancer Drug Screen. Data for the rad18 strain (AID 177); details: S. cerevisiae rad18 mutant growth inhibition, stronger effect = higher value
Outline: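 Yeast carrying a defined DNA damage repair alteration were exposed to compounds. Growth inhibition was expressed relative to vehicle-treated controls.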

[16] = at 5.0 µM (retest, dose inferred, filed as 0.5)
[17] = at 50.0 µM (retest, dose inferred, filed as 5.0)

Measured: growth inhibition

Cc1c(N)nc([C@H](CC(N)=O)NC[C@H](N)C(N)=O)nc1C(=O)N[C@H](C(=O)N[C@H](C)[C@@H](O)[C@H](C)C(=O)N[C@H](C(=O)NCCc1nc(-c2nc(C(=O)NCCC[S+](C)C)cs2)cs1)[C@@H](C)O)C(OC1OC(CO)C(O)C(O)C1OC1OC(CO)C(O)C(OC(N)=O)C1O)c1cnc[nH]1 (stereo partly specified)
inactive: [1]; at 1.2 µM 7% | [1]; at 3.7 µM 19% | [1]; at 11.0 µM 54% | [2]; at 1.2 µM 0% | [2]; at 3.7 µM 1% | [2]; at 11.0 µM 11% | [2]; at 33.0 µM 27% | [3]; at 1.2 µM 0% | [3]; at 3.7 µM 7% | [3]; at 11.0 µM 31% | [3]; at 33.0 µM 68% | [4]; at 1.2 µM 8% | [4]; at 3.7 µM 27% | [4]; at 11.0 µM 63% | [5]; at 1.2 µM 1% | [5]; at 3.7 µM 12% | [5]; at 11.0 µM 29% | [5]; at 33.0 µM 52% | [6]; at 1.2 µM 4% | [6]; at 3.7 µM 11% | [6]; at 11.0 µM 29% | [8]; at 1.2 µM 2% | [8]; at 3.7 µM -7% | [8]; at 11.0 µM 14% | [8]; at 33.0 µM 43% | [10]; at 1.2 µM -2% | [10]; at 3.7 µM 2% | [10]; at 11.0 µM 14% | [10]; at 33.0 µM 53% | [11]; at 1.2 µM 0% | [11]; at 3.7 µM 2% | [11]; at 11.0 µM 21% | [11]; at 33.0 µM 54% | [12]; at 1.2 µM 0% | [12]; at 3.7 µM 4% | [12]; at 11.0 µM 18% | [12]; at 33.0 µM 61% | [13]; at 1.2 µM 2% | [13]; at 3.7 µM 8% | [13]; at 11.0 µM 31% | [15]; at 1.2 µM 6% | [15]; at 3.7 µM 27% | [15]; at 11.0 µM 67%
active: [1]; at 33.0 µM 91% | [1]; at 100.0 µM 96% | [2]; at 100.0 µM 74% | [3]; at 100.0 µM 94% | [4]; [16] 98% | [4]; at 33.0 µM 94% | [4]; [17] 99% | [4]; at 50.0 µM 93.2% | [4]; at 100.0 µM 95% | [5]; [16] 99% | [5]; [17] 99% | [5]; at 50.0 µM 93.5% | [5]; at 100.0 µM 94% | [6]; at 33.0 µM 78% | [6]; at 100.0 µM 95% | [7]; [16] 98% | [7]; [17] 99% | [7]; at 50.0 µM 93.3% | [8]; at 100.0 µM 94% | [9]; [16] 96% | [9]; [17] 98% | [9]; at 50.0 µM 89.8% | [10]; [16] 98% | [10]; [17] 99% | [10]; at 50.0 µM 93.7% | [10]; at 100.0 µM 91% | [11]; at 100.0 µM 93% | [12]; at 100.0 µM 95% | [13]; at 33.0 µM 77% | [13]; at 100.0 µM 96% | [14]; [16] 99% | [14]; [17] 99% | [14]; at 50.0 µM 92.8% | [15]; at 33.0 µM 94% | [15]; at 100.0 µM 97%

CCCCCCCCCCCCCCCCP(=O)(O)OP(=O)(O)OCC1OC(n2ccc(N)nc2=O)C(O)C1O (stereo unspecified)
88.3% (active) and 3.75% (inactive): [7]; at 50.0 µM
74% (active) and -35.4% (inactive): [14]; at 50.0 µM
inactive: [1]; at 1.2 µM 3% | [1]; at 3.7 µM 3% | [1]; at 11.0 µM 4% | [1]; at 33.0 µM 3% | [1]; at 100.0 µM 5% | [2]; at 1.2 µM 3% | [2]; at 3.7 µM 4% | [2]; at 11.0 µM 6% | [2]; at 33.0 µM 3% | [2]; at 100.0 µM 3% | [3]; at 1.2 µM 0% | [3]; at 3.7 µM -5% | [3]; at 11.0 µM -6% | [3]; at 33.0 µM -2% | [3]; at 100.0 µM 18% | [4]; at 1.2 µM 2% | [4]; at 3.7 µM 1% | [4]; [16] -13% | [4]; at 11.0 µM 2% | [4]; at 33.0 µM 0% | [4]; [17] 10% | [4]; at 100.0 µM 3% | [5]; at 1.2 µM -3% | [5]; at 3.7 µM -3% | [5]; [16] -9% | [5]; at 11.0 µM -4% | [5]; at 33.0 µM -5% | [5]; [17] -13% | [5]; at 100.0 µM -3% | [6]; at 1.2 µM -2% | [6]; at 3.7 µM -1% | [6]; at 11.0 µM -1% | [6]; at 33.0 µM -1% | [6]; at 100.0 µM 1% | [7]; [16] -2% | [7]; [17] 46% | [8]; at 1.2 µM -3% | [8]; at 3.7 µM -7% | [8]; at 11.0 µM -6% | [8]; at 33.0 µM -17% | [8]; at 100.0 µM -17% | [9]; [16] 0% | [9]; [17] 6% | [9]; at 50.0 µM 59.9% and -13.4% | [10]; at 1.2 µM -1% | [10]; at 3.7 µM -2% | [10]; [16] 14% | [10]; at 11.0 µM -4% | [10]; at 33.0 µM -10% | [10]; [17] -19% | [10]; at 100.0 µM -19% | [11]; at 1.2 µM 1% | [11]; at 3.7 µM 0% | [11]; at 11.0 µM 1% | [11]; at 33.0 µM 1% | [11]; at 100.0 µM 1% | [12]; at 1.2 µM 0% | [12]; at 3.7 µM 0% | [12]; at 11.0 µM 1% | [12]; at 33.0 µM -4% | [12]; at 100.0 µM 1% | [13]; at 1.2 µM 0% | [13]; at 3.7 µM 0% | [13]; at 11.0 µM -3% | [13]; at 33.0 µM 1% | [13]; at 100.0 µM 21% | [14]; [16] -19% | [14]; [17] 26% | [15]; at 1.2 µM -1% | [15]; at 3.7 µM -2% | [15]; at 11.0 µM 3% | [15]; at 33.0 µM 0% | [15]; at 100.0 µM 11%
73.3% (active) and 8.3% (inactive): [4]; at 50.0 µM
80.7% (active) and -3.1% (inactive): [5]; at 50.0 µM
76% (active) and -16.8% (inactive): [10]; at 50.0 µM
